Measurements: PubChem BioAssay AID652067 (The Scripps Research Institute Molecular Screening Center, 2013)
The whole screen tested about 370,000 compounds, of which about 5,400 (1.5%) were called active. The sample holds actives, similar compounds and a random draw of the others, so the mix is not that of the screen.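 Rule for the calls: active = activation above the mean of all tested compounds plus 3 SD (cut at about 5.5% in these data); inactive = the rest.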

What follows are compounds tested on DAF-12 nuclear receptor (Haemonchus contortus) (assay: H. contortus DAF-12 nuclear receptor activators, primary screen, cell-based, luminescence, HEK293, lit1-tk-luc reporter (AID 652067;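 note: 100% = response to 3 µM Δ7-dafachronic acid high control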)). Conditions: HEK293 hcDAF-12 lit1-tk-luc reporter, at 6.8 µM, stronger effect = higher value, 0% DMSO, 100% Δ7-dafachronic acid.

Compound | activation
CCCCn1c(N)c(N(CC(C)C)C(=O)c2cccc(S(=O)(=O)N3CC(C)OC(C)C3)c2)c(=O)[nH]c1=O (stereo not drawn) | 6.01% (active)
Cc1cc(NC(=O)Nc2ccccc2[N+](=O)[O-])no1 | -0.4% (inactive)
CCOc1ccc(NC(=O)CCS(=O)(=O)c2ccc3c(c2)CCCN3C(=O)CC)cc1 | -1.11% (inactive)
CC(Sc1ncnc2c1cnn2-c1ccccc1)C(=O)Nc1ccc(N2CCOCC2)cc1 (stereo not drawn) | 1.44% (inactive)
Cc1ccccc1CS(=O)(=O)Cc1ccc(C(=O)Nc2ccc(Cl)cc2)o1 | -6.56% (inactive)
N#CC(=C1CCCC1)c1nc(-c2ccc(Cl)cc2)cs1 | -0.23% (inactive)
CN1CCc2ccccc2C1Cc1ccccc1NC(=O)c1sc2ccccc2c1Cl (stereo not drawn) | 6.57% (active)
CSCC[C@H](NC(=O)OC(C)(C)C)C(=O)N/N=C/c1cc2ccc(C)cc2nc1Cl | -0.35% (inactive)
C[C@H](C(=O)N(C)c1ccccc1)[C@@H](O)c1ccc2ccccc2c1 | 0.57% (inactive)
Cn1c(=O)cc(SCC(=O)N2CCCC2)c2cc(Cl)ccc21 | 0.28% (inactive)
C/C(Cc1ccccc1)=N\NC(=O)CNC(=O)c1ccc2c(c1)OCCO2 | -2.46% (inactive)
COc1ccccc1OCC(=O)O/N=C(\N)c1ccccn1 | 7.16% (active)
COC(=O)C1CN(CCc2ccccc2)CCS(=O)(=O)N1Cc1ccc(F)cc1 (stereo not drawn) | 1.33% (inactive)
C=C(C)C1CC23C(=O)C4(C(=O)c5ccccc5)C[C@@]5(C)CCC(CC2C1(C)C)(C4=O)C35OC (stereo partly drawn) | -1.07% (inactive)
CCOCCCNC(=O)C(NC(=O)Cc1c[nH]c2ccccc12)c1ccc(OC)cc1 (stereo not drawn) | 5.82% (active)
CN(CCO)c1cccc2c1S(=O)(=O)N(Cc1cn(Cc3ccc(C(F)(F)F)cc3)nn1)Cc1ccccc1O2 | 1.99% (inactive)
COc1ccc(C(=O)COC(=O)c2ccc3ccccc3n2)cc1 | 0.42% (inactive)
COc1ccc(-n2c(SCC(=O)NC3CCCC3)nnc2-c2ccncc2)cc1 | -2.34% (inactive)
COC(=O)[C@]12C[C@H](CC(=O)NCCC(C)C)C(=O)N(CCc3ccc(OC)c(OC)c3)C1=C[C@H](C(C)(C)C)O[C@@H]2C | -0.99% (inactive)
COc1cccc(Nc2nc(N)c([N+](=O)[O-])c(NCc3ccco3)n2)c1 | -3.76% (inactive)
CC(C)CNc1cccc2c1S(=O)(=O)N(Cc1cn(Cc3ccccc3C(F)(F)F)nn1)Cc1ccccc1O2 | -1.42% (inactive)
COC(=O)C1=NN(c2ccccc2)C2C(=O)N(c3ccccc3OC)C(=O)C12 (stereo not drawn) | 9.57% (active)
NC(=O)c1ncn([C@@H]2O[C@H](C(=O)O)[C@@H](O)[C@H]2O)n1 | -0.43% (inactive)
O=C(OCC(=O)N1CCOCC1)c1ccc2ccccc2c1 | 0.31% (inactive)

Compound | activation
COC(=O)C1=C(C)N(Cc2ccccc2C(F)(F)F)C(=NCc2ccc(C(F)(F)F)cc2)NC1c1ccc(F)cc1 (stereo not drawn) | -0.44% (inactive)
COc1ccc(/C(O)=C2/C(=O)C(=O)N(c3nc(C)c(C)s3)C2c2ccco2)cc1 (stereo not drawn) | 1.96% (inactive)
O=C(COc1ccccc1Cl)Nc1ccccc1C(=O)NC1CC1 | 0.7% (inactive)
Cc1cc(C)c2nc(NC(=O)C3CCCO3)sc2c1 (stereo not drawn) | 8.44% (active)
COc1cccc2sc(Nc3nc(C)c(C(C)=O)s3)nc12 | 6.52% (active)
O=C(CN1CCCCCC1)Nc1ccc(Cl)cc1F | -0.52% (inactive)
CCc1c(-c2ccccc2OC)ncn1CCc1ccccc1OC | -2.85% (inactive)
Cc1ccnc(N2C(=O)c3ccc([N+](=O)[O-])cc3C2=O)c1 | -1.07% (inactive)
CCNC(=O)c1cccc(NC(=O)C2CC(=O)N(CCc3ccccc3)C2)c1 (stereo not drawn) | -0.37% (inactive)
FC(F)(F)c1nc(-c2ccccc2)ncc1-c1nnnn1-c1ccccc1 | -4.23% (inactive)
CCOC(=O)[C@]12CCCC3=C1N(CCC3)C(=O)[C@@H](CC(=O)N1CCSCC1)C2 | -2.29% (inactive)
COC(=O)c1cc(C(=O)OC)cc(N2C(=O)CC(N3CCN(c4ccccc4)CC3)C2=O)c1 (stereo not drawn) | 0.25% (inactive)
CS(=O)(=O)N(CC(=O)Nc1ccc(F)cc1F)c1cccc([N+](=O)[O-])c1 | -0.66% (inactive)
Cc1ccc(C(=O)N(Cc2ccccn2)CC2CCCO2)cc1 (stereo not drawn) | -1.39% (inactive)
Cc1ccc(CSc2nnc(SCC(=O)NN=Cc3cc(Br)ccc3F)s2)cc1 | -0.88% (inactive)
Cc1ccccc1NC(=O)CCOc1ccccc1 | 0.95% (inactive)
COc1ccc(C(=O)CC(=O)c2ccc(C)cc2)c(O)c1 | -0.09% (inactive)
Cc1ccc(C(=O)C2CCN(CC(=O)NCCC(C)C)CC2)cc1 | -1.66% (inactive)
c1coc(CCNc2ncnc3ccc(-c4ccc5c(c4)OCO5)cc23)c1 | 3.8% (inactive)
CC(CNC(=O)c1ccc(Br)o1)NC(=O)c1ccc(Br)o1 (stereo not drawn) | -0.92% (inactive)
CCC1CCc2c(sc(NC(C)=O)c2C#N)C1 (stereo not drawn) | -0.54% (inactive)
COc1cccc(-n2nc(C(=O)N3CCN(Cc4ccccc4)CC3)c3ccccc3c2=O)c1 | -2.27% (inactive)
O=C(CN1CCC(NC(=O)NCc2ccccc2)CC1)Nc1ccc2c(c1)OCCO2 | -0.83% (inactive)
C/C(=N\NC(=O)OC(C)(C)C)c1ccc[nH]1 | 1.29% (inactive)

Compound | activation
CN(CCc1ccccc1)C(=O)Cn1nc(-c2ccccc2)ccc1=O | -1.21% (inactive)
C[C@H](O)[C@@H]1C(=O)N2CCc3c([nH]c4c(-c5ccc6c(c5)OCO6)cccc34)[C@@H]2C[C@@H]1N(C)C(=O)c1ccco1 | 1.47% (inactive)
CCOCCCNC(=O)C(NC(=O)CNC(=O)c1ccccc1)c1ccc(OC)cc1 (stereo not drawn) | 1.22% (inactive)
C[C@H]1[C@H](NC(=O)c2cccc(N(C)C)c2)CC[C@@]23CCCN2C(=O)CCC[C@@H]13 | -1.72% (inactive)
O=C(NC(Cc1c[nH]c2ccccc12)C(=O)O)/C(=C/c1ccco1)NC(=O)c1ccccc1 (stereo not drawn) | 6.62% (active)
COc1cc(NC(=O)CN(C)S(=O)(=O)c2ccc3nc(C)sc3c2)cc(OC)c1 | -1.14% (inactive)
CN1C(=O)/C(=N/OC(=O)c2ccccc2Br)c2ccccc21 | -0.66% (inactive)
O=C(CNS(=O)(=O)c1ccccc1F)N1CCN(c2ccccn2)CC1 | -0.84% (inactive)
COc1ccc(CNC(=O)COc2ccccc2C(=O)c2cnn(-c3ccccc3)c2)cc1OC | 3.06% (inactive)
COc1ccc(CSc2nnc(SCC(=O)Nc3ccccc3C(F)(F)F)s2)cc1 | -0.61% (inactive)
COCc1cc(N2CCN(C(=O)OC(C)(C)C)C[C@@H]2C)ccc1N1CCN(Cc2ccccc2)[C@H](C)C1 | -1.75% (inactive)
CCOC(=O)[C@]12CCCC=C1N(CCCOC)C(=O)[C@@H]2CC(=O)N1CCOCC1 | -0.67% (inactive)
COC(CNC(=O)[C@H](Cc1ccccc1)NC1(C(=O)NC2CCCCC2)CCCCC1)OC | 0.68% (inactive)
CCNc1nc(-c2cc3ccccc3o2)cs1 | 6.62% (active)
CCSC1(SCC)N=C(N)C2(C#N)C(c3ccccc3)NC(C)=CC12C#N (stereo not drawn) | -0.75% (inactive)
COc1cc2ccccc2cc1C(=O)Nc1ccccc1C | 10.1% (active)
c1ccc(Cc2c(-c3ccco3)nc3c4ccccc4ccn23)cc1 | 12% (active)
CN1CCN(CCNC(=O)Nc2ccccc2[N+](=O)[O-])CC1 | -0.05% (inactive)
NC(=O)Nc1ccccc1C(=O)NCCc1ccccc1 | 8.5% (active)
CCc1c(C)nc(SCC(=O)NC2CCCC2)[nH]c1=O | -0.17% (inactive)
COc1ccc(N2CCN(CCNS(=O)(=O)c3ccc([N+](=O)[O-])cc3)CC2)cc1 | -2.96% (inactive)
CC1CCCCN1CCCNC(=O)Cn1ncc2c([nH]c3ccccc32)c1=O (stereo not drawn) | 0.15% (inactive)
c1ccc(-c2csc(N3CCc4ccccc4C3)n2)cc1 | 1.49% (inactive)
O=C(N1CCOCC1)N1CC[C@H]2[C@H](CCCN2Cc2ccc(F)cc2)C1 | 0.64% (inactive)

Compound | activation
Cc1ccc(NC(=O)c2cc(C)nn2-c2ccccc2)c(C)c1 | -2.18% (inactive)
Cc1cccc(C)c1NC(=O)COC(=O)c1c(C)nn(-c2ccccc2)c1C | -1.2% (inactive)
Cc1nc2ccccc2nc(C)c1=NOCc1ccc(Cl)cc1Cl | 6.04% (active)
O=C(Nc1cccc2cccnc12)c1cccc(Cl)c1 | 5.97% (active)
CCOC(=O)C1CCN(C(=O)CSc2cc(=O)n(C)c3ccccc23)CC1 | 5.88% (active)
CCOC(=O)N1CCN(C(=O)C[C@@H]2C(=O)N(CCc3ccc(Cl)cc3)C3=CCCC[C@]32C(=O)OCC)CC1 | -4.47% (inactive)
CC(=O)N1CCc2cc(S(=O)(=O)NCCC(=O)N3CCCC3)ccc21 | 1.64% (inactive)
N=c1c2c3c(sc2nc2n1CCCCC2)CCCC3 | 0.65% (inactive)
O=C(Nc1cc(F)cc(F)c1)OC1CCC12CCC(c1ccccc1)CC2 (stereo not drawn) | 1.63% (inactive)
O=C(CCS(=O)(=O)c1ccccc1)Nc1ccc(Cl)c(Cl)c1 | 0.35% (inactive)
c1ccc(C2CNCc3c2ccc2ccccc32)cc1 (stereo not drawn) | 6.29% (active)
CC(=O)O[C@@]1(C(C)=O)CCC2[C@H]3C=C(C)C4=CC(=O)CC[C@@]4(C)C3CC[C@]21C (stereo partly drawn) | -1.02% (inactive)
CC(CCc1ccccc1)NC(=O)c1cnc(Cl)c(Cl)c1 (stereo not drawn) | 6.18% (active)
C/C(=N/OC(=O)c1cccc(C(F)(F)F)c1)c1cnccn1 | -0.26% (inactive)
O=S(=O)(c1ccc(Br)cc1)c1nc(-c2ccccc2)oc1N1CCOCC1 | 1.01% (inactive)
CCOC(=O)N1CCN(C(=O)C[C@H]2C[C@@]3(C(=O)OC)C(=C[C@H](C4CCCC4)O[C@@H]3C)N(Cc3ccccc3)C2=O)CC1 | -0.64% (inactive)
CC(c1c[nH]c2ccccc12)c1c(-c2ccccc2)n(C)c2ccccc12 (stereo not drawn) | 3.35% (inactive)
COc1ccccc1OCc1nc2ccccc2s1 | 17.9% (active)
CCCc1nc2c3ccccc3ccn2c1Cc1ccccc1C(F)(F)F | 5.09% (inactive)
COc1ccc(C=C(C#N)C#N)c(CSc2ccccn2)c1 | -0.83% (inactive)
O=C(NCCC1=CCCCC1)C1CCN(S(=O)(=O)c2ccc(Cl)s2)CC1 | -1.29% (inactive)
